GLP1R ag: GLP-1 receptor (human) agonism. P43220. HEK293 GLP-1R CRE-luciferase, luminescence, 4-6 h; cells express a hypersensitive GLP-1R form. Potency, µM (top dose mostly 45.6 µM), without a hit: top-dose activation, actives largely listed as activators. actives 0.007% (n = 380,000). AID 624172; further: potency means the concentration at half of the fitted maximal effect; % of control where 0% means no effect
Target sequence (P43220 whole entry, looked up): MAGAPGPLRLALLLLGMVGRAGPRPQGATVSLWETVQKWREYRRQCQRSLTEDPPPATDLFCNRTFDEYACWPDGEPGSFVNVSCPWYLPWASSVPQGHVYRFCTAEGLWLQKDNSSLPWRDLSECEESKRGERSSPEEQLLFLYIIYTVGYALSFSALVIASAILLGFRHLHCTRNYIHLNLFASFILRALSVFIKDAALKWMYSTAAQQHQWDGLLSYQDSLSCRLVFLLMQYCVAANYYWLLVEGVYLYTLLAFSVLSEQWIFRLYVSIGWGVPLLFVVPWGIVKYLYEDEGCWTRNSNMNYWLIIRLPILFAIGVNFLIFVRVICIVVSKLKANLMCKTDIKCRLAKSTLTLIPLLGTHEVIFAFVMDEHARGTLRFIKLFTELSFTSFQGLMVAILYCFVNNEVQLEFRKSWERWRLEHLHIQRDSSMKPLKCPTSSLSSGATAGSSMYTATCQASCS
GLP1R cytotox: cytotoxicity in counter-screen for GLP-1R inverse agonists | HEK293 cAMP-luciferase reporter cells, luminescence, 24 h | Potency, µM (top dose mostly 38.3 µM), for the others: at the top dose activity change, negative = inhibition, hits mostly inhibitors | actives 0.13% (n = 410,000);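 further: loss of luciferase light is scored as toxicity; potency means the concentration at half of the fitted maximal effect; on the % scale 0 is the no-effect control and ±100 the full control effect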
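Luminescence readout: signal drop marks cytotoxicity. Plated cells grew 12 h at 37 °C, 5% CO2, received 23 nL compound for 24 h, then got luciferase reagent, read after 12 min at RT.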
p53 reactivator: mutant p53 re-activation in reporter cells. actives 0.063% (n = 320,000). Potency, µM (highest dose often 92.2 µM), inactives show top-dose activity change, positive = activation, actives largely listed as activators. H1299 p53-A138V BP100-luciferase reporter, luminescence, 24 h. AID 504706; further: potency means the concentration at half of the fitted maximal effect; % of control where 0% means no effect; nearly all actives have a fitted effect of over 45% in size
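H1299 (p53-null), stable ts p53-A138V + BP100-Luc; 1000 cells/well, Opti-MEM/10% FBS; cpd 4 pt, 1:5; 24 h, 37 deg C, 5% CO2; detection reagent 10 min RT; luminescence.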
GLP-1R inv ag: inverse agonists of human GLP-1 receptor. HEK293 GLP-1R CRE-luciferase, luminescence, 24 h; GLP-1R form is constitutively active. P43220. actives 1.6% (n = 410,000). Potency, µM (doses to about 38.3 µM), inactives show top-dose activity change, negative = inhibition, most hits filed as inhibitors; further: potency means the concentration at half of the fitted maximal effect; on the % scale 0 is the no-effect control and ±100 the full control effect; nearly all actives have a fitted effect of over 55% in size
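Cells are plated, allowed 12 hours at 37 deg C, then treated with compounds for 24 hr before luciferase detection reagent is added and luminescence is read after 12 min at room temperature. The HEK293 line carries constitutively active GLP-1R with a cAMP-responsive reporter.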
LDHA inh: LDHA (human) enzyme inhibition; purified LDHA, NADH/diaphorase-resazurin fluorescence; stronger effect = lower value; actives 0.15% (n = 480,000); activity change, % (values are at about 110 or 230 µM); in the data active means activity change below about -30%; inconclusive means mostly about -25% to -30%;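 further: plate controls were DMSO wells for no effect and wells without enzyme for full effect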
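Remaining NADH was detected by diaphorase (0.133 mg/mL) converting 37 µM resazurin to fluorescent resorufin, read at 0 and 20 minutes. The preceding 5-minute room-temperature reaction used 2 nM LDHA, 0.2 mM sodium pyruvate and 0.06 mM NADH at pH 7.4.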
ClpP mod: qHTS Assay for Activators of ClpP; actives 1.9% (n = 340,000); purified B. subtilis ClpP, FRET peptide cleavage, 20 min; Potency, µM (titrated, usually from 57.5 µM), for the others: at the top dose activity change, negative = active; ATP-dependent Clp protease proteolytic subunit (Bacillus subtilis (strain 168)), P80244; active means well fitted falling curve with a large enough effect; inconclusive means small, poorly fitted or top-dose-only effect; inactive means no such curve, though single readings can be large or run the other way; further: potency means the concentration at half of the fitted maximal effect; the source files actives as falling curves though it sought activators and does not explain the sign; nearly all actives have a fitted effect of over 65% in size
Target sequence (P80244 whole entry, looked up): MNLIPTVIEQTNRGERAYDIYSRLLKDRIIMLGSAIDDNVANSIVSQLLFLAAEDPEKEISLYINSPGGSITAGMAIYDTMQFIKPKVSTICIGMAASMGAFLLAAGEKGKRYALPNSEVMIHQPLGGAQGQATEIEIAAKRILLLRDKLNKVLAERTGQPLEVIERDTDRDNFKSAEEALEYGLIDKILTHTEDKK
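ClpP 10 microg/mL final, pH 8 Tris/KCl buffer with BSA, glycerol, Tween-20; compound pinned in; FRET-FV substrate; RT 20 min; Ex320/Em430; ΔFRET vs ADEP 5.8 microM, DMSO, no enzyme.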
* = called active by the depositor; u = inconclusive; x = no result given; [ ] = remark or other dose. The list is not random: actives were taken first. Their share in the collection is about 2.9%. Unless noted, the call rests on the fitted dose curve; in most records, active means well fitted curve in the direction sought with a large enough effect; inconclusive means small, poorly fitted or top-dose-only effect, or another doubt; inactive means no such curve, though single readings can be large; an effect the other way counts as inactive or inconclusive.

SMILES	GLP1R ag	GLP1R cytotox	p53 reactivator	GLP-1R inv ag	LDHA inh	ClpP mod
Cc1nc(N2CCOCC2)c2cc(-c3ccccc3)sc2n1	u	29%	0%	u	-3	32µM*
CC(C)CN(C(=O)COC(=O)c1ccc2c(c1)NC(=O)CS2)C1CCS(=O)(=O)C1 (centres undefined)	2%	-4%	-1%	2%	-1	-2%
O=C(NCC(=O)N(Cc1ccc(F)cc1)C(C(=O)NCC1CCCO1)c1ccccc1)c1ccco1 (centres undefined)	6%	-1%	0%	-7%	4	x
COc1cccc(-c2csc(N3CCN(C(=S)Nc4cccc(Cl)c4)CC3)n2)c1	-7%	-7%	2%	10µM*	-7	-2%
CC(C)(C)n1nnnc1C(c1cccnc1)N1CCOCC1 (centres undefined)	-4%	-6%	3%	13%	-4	2%
CNc1ccccc1C(C)(C)c1cc(-c2cccc(Br)c2)no1	18%	-2%	-1%	2.8µM*	-8	x
CCOc1ccccc1C(=O)OCC(=O)NCCc1ccc(OC)cc1	2%	12%	22%	-15%	-8	u
Cc1cc(C)c(NC(=O)COC(=O)Cn2nc(-c3ccccc3)oc2=O)c(C)c1	-4%	-6%	-3%	0%	-4	22µM*
CC(C)CCC(C(=O)O)C(C)CC(=O)NC1CCCCC1 (centres undefined)	-7%	-9%	-10%	-4%	-2	0%
COc1ccc(NC(=O)C(c2ccccc2)N(C)C(=O)/C=C\c2ccc3c(c2)OCO3)cc1 (centres undefined)	x	-3%	x	u	4	4%
CCc1ccccc1NC(=O)c1ccc(CN2CCC(Cc3ccccc3)CC2)cc1	-2%	u	2%	8.9µM*	-3	1%
Cn1c(=O)n(CC(N)=O)c(=O)c2c1nc(Br)n2Cc1ccccc1	-6%	5%	11%	-2%	2	0%
CCOC(=O)CSc1ccc2nnc(-c3ccccc3)n2n1	-4%	7%	6%	9%	-6	u
O=C(c1ccc(CS(=O)c2ccccc2Cl)o1)N1CCN(c2cccc(C(F)(F)F)c2)CC1 (centres undefined)	x	-26%	x	u	0	0%
Cc1cccc(NS(=O)(=O)c2cc(C)c(Br)cc2C)n1	x	x	x	x	-1	x
O=C(CNc1ccc(C(F)(F)F)cc1)Nc1cccc(S(=O)(=O)N2CCCCC2)c1	-3%	-20%	x	4µM*	-1	-3%
CCNc1cc2n(c(=O)n1)CCc1cc(OC)c(OC)cc1-2	29%	6%	-5%	124%	-2	28µM*
C=CCN=C1SCC(=O)N1S(=O)(=O)c1ccc(C)cc1	-1%	-13%	u	-3%	-8	0%
Cc1ccc(C2=NS(=O)(=O)N(C)C(C(=O)NCc3ccc4c(c3)OCO4)=C2)cc1	8%	4%	x	-35%	-1	-1%
O=C(CSc1nc2ccccc2s1)c1cccc(C(F)(F)F)c1	x	x	x	x	8	x
O=C(Nc1cc(-c2ccccc2F)nn1-c1ccccc1)c1ccccc1Br	x	-5%	x	u	-9	-3%
CN1CCc2c(sc3c2C(=O)NC(c2ccco2)N3)C1 (centres undefined)	-7%	67%	9%	0%	9	28µM*
CCc1ccc(-c2cc(C)no2)cc1S(=O)(=O)N1CCN(c2ccccc2F)CC1	0%	4%	4%	4%	-16	2%
COc1ccc(NC(=O)c2cn(-c3ccccc3)nc2-c2ccc(C)cc2)cc1	x	1%	x	7.9µM*	-1	-28%
Fc1cccc(/C=N/NC(=S)Nc2ccccc2Cl)c1	-7%	2.8µM*	u	u	-1	-2%
SMILES	GLP1R ag	GLP1R cytotox	p53 reactivator	GLP-1R inv ag	LDHA inh	ClpP mod
CCn1c(SCC(=O)N(C)CC(=O)Nc2cccc(OC)c2)nnc1-c1ccco1	-3%	-4%	0%	5%	-4	28µM*
CCN(C(=O)CSc1nnc(C)n1-c1ccccc1)C1CCS(=O)(=O)C1 (centres undefined)	2%	13%	1%	18%	-1	x
O=S(=O)(Cc1ccccc1)c1ccccc1-c1nnc(-c2ccccc2)o1	-28%	-8%	-1%	-11%	-7	44%
COC(=O)c1ccccc1NC(=O)C1CCCCC1C(=O)O (centres undefined)	-15%	-14%	-4%	0%	-4	28µM*
COc1ccc(C(=O)/C=C/C(=O)N(CC(=O)NC2CCCCC2)Cc2cccs2)c(O)c1	9%	-5%	-13%	-29%	1	5%
O=C(c1cc(COc2ccc(F)cc2Cl)on1)N1CCN(C2CCCC2)CC1	18%	-16%	12%	u	-2	-6%
COc1cccc(NS(=O)(=O)c2cc(C(=O)N3CCCC3)cs2)c1	x	x	x	x	-4	x
O/N=C/c1cc(Br)cc(Br)c1OCc1ccccc1	5%	-5%	-3%	10µM*	-4	-2%
COc1cc(CNCc2ccccc2Cl)ccc1OCC(=O)NC1CCCCC1	13%	-26%	-1%	10µM*	-5	0%
CC(C)(C)c1ccc(OCC(=O)N/N=C/C2CC=CCC2)cc1 (centres undefined)	6%	4%[0.307 µM]	9%	-2%[0.307 µM]	-4	0%
COc1cccc(-n2c(C)c(C)c3c2ncn2nc(-c4cccs4)nc32)c1	x	x	x	x	-36*	x
O=Cc1ccccc1OCCCOc1cccc2cccnc12	-2%	-23%	x	u	3	-10%
Cc1ccc(F)cc1NC(=O)N1CCN(C2c3ccccc3-c3ccccc32)CC1	2%	3%	-4%	13µM*	-1	1%
CN(CC(=O)Nc1ccccc1Cl)C(=O)C1CCN(S(=O)(=O)c2ccc3c(c2)OCCO3)CC1	2%	4%	-1%	50%	-5	-9%
COc1ccc(-c2nc(-c3ccccc3)c(-c3cccs3)[nH]2)cc1OC	2%	-16%	-7%	-118%	-1	28µM*
CC(C)Cn1c(N)c(C(=O)COC(=O)CC23CC4CC(CC(C4)C2)C3)c(=O)n(C)c1=O	-22%	-18%	u	2.8µM*	-2	-5%
COc1cccc(C(=O)Nc2oc3ccccc3c(=O)c2-c2ccccc2)c1	x	x	x	x	6	x
O=C(NCC1CCCO1)c1sc(=S)n2c1[nH]c(=O)c1ccc(C(=O)N3CCCCC3)cc12 (centres undefined)	11%	-18%	9%	39%	-17	0%
Cc1ccc(-c2onc(C)c2C)cc1S(=O)(=O)N1CCOc2ccccc21	13%	24%	-9%	u	-2	-2%
COc1ccc([N+](=O)[O-])cc1NC(=S)NC(NC(=O)Cc1ccc(OC)c(OC)c1)C(Cl)(Cl)Cl (centres undefined)	-5%	u	-6%	4.5µM*	1	2%
CCOc1ccc(-c2nnc(SCC(=O)NCCC(C)C)nc2-c2ccc(OCC)c(OC)c2)cc1OC	x	4%	x	1%	-8	16µM*

Assay outcomes (PubChem BioAssay)
